High-throughput results from PubChem BioAssay.
Only a selection was taken, and hits are over-represented in it overall.
HT1080NT lethal – kills 2HG-producing HT-1080-NT fibrosarcoma cells; HT-1080-NT fibrosarcoma viability, CellTiter-Glo ATP luminescence, 48 h; Potency, µM (doses to about 46.1 µM), for the others: at the top dose activity, negative = less viability, most hits filed as cytotoxic; 360,000 tested, 1.6% active;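 further: NT is the 2HG producing partner of a matched IDH1 knockdown line; potency means the concentration at half of the fitted maximal effect; 0% = DMSO-treated cells and -100% = media-only wells without cells; nearly all actives have a fitted effect of over 55% in size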
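A 48-hour cytotoxicity screen used HT-1080-NT cells plated 2 hours before compound delivery. ATP-based CellTiter-Glo luminescence measured viability, normalized to DMSO and no-cell controls.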
IL-1B inflam inh – inflammasome signaling inhibition, IL-1 beta readout; 360,000 tested, 4.7% active; THP-1 LPS/ATP IL-1B secretion, AlphaLISA, 16 h; active compounds read low; activity change, % at 57.5 µM; in the data active means activity change below about -50%; inconclusive means mostly about -30% to -49%
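THP-1 cells pretreated 1 hr with compounds (up to 57.5 uM final), then stimulated with LPS (250 ng/mL final) plus ATP (1.25 mM final); secreted IL-1B measured by AlphaLISA after 16 hr, decreased signal indicating inhibition.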
TDP1 cell CPT – DT40-hTDP1 cell growth loss with CPT. Potency, µM (highest dose often 46.2 µM), for the others: at the highest dose activity change, negative = growth inhibition, usual class: inhibitors. chicken DT40 Tdp1-/-;hTDP1 cells + 20 nM CPT, ATP luminescence, 48 h. 420,000 tested, 12% active; further: potency means the concentration at half of the fitted maximal effect; nearly all actives have a fitted effect of over 55% in size
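Cell growth measured by CellTiter-Glo luminescence after a minimum 48 h, 37 C compound exposure with 20 nM CPT in Tdp1-knockout DT40 cells stably expressing hTDP1, seeded 400/well; qHTS titration format.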
TDP1 cell noCPT – qHTS for Inhibitors of human tyrosyl-DNA phosphodiesterase 1 (TDP1): qHTS in cells in absence of CPT; DT40 Tdp1-/- hTDP1 cells, no CPT, ATP luminescence, 48 h; Potency, µM (titrated, usually from 46.2 µM), without a hit: at the highest dose activity change, negative = growth inhibition, most hits filed as inhibitors; 420,000 tested, 15% active; further: potency means the concentration at half of the fitted maximal effect; nearly all actives have a fitted effect of over 55% in size
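Compound effects on proliferation are scored in DT40 Tdp1-/-;hTDP1 cells in the absence of CPT. ATP levels (CellTiter-Glo luminescence) are recorded after a ≥48 hr, 37 °C incubation.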
HT1080 IDH1KD tx – toxicity to HT-1080 IDH1 knockdown cells (counter line); HT-1080 IDH1 knockdown viability, ATP luminescence, 48 h; Potency, µM (doses to about 46.1 µM), for the others: at the top dose activity, negative = toxicity, usual class: cytotoxic; 360,000 tested, 2% active;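 further: potency means the concentration at half of the fitted maximal effect; 0% = DMSO wells and -100% = cell-free medium wells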
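Cytotoxicity counter-line: IDH1KD HT-1080, 48 h, CellTiter-Glo. Curves classed by r2, magnitude and activity.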
ALOX12 inh – ALOX12 (human) lipoxygenase inhibition | P18054 | purified 12hLO, xylenol orange hydroperoxide absorbance | Potency, µM (titrated, usually from 108 µM), for inactives: top-dose activity change, negative = inhibition, usual class: inhibitors | 580,000 tested, 1.1% active; further: potency means the concentration at half of the fitted maximal effect
Target sequence (P18054 whole entry, looked up): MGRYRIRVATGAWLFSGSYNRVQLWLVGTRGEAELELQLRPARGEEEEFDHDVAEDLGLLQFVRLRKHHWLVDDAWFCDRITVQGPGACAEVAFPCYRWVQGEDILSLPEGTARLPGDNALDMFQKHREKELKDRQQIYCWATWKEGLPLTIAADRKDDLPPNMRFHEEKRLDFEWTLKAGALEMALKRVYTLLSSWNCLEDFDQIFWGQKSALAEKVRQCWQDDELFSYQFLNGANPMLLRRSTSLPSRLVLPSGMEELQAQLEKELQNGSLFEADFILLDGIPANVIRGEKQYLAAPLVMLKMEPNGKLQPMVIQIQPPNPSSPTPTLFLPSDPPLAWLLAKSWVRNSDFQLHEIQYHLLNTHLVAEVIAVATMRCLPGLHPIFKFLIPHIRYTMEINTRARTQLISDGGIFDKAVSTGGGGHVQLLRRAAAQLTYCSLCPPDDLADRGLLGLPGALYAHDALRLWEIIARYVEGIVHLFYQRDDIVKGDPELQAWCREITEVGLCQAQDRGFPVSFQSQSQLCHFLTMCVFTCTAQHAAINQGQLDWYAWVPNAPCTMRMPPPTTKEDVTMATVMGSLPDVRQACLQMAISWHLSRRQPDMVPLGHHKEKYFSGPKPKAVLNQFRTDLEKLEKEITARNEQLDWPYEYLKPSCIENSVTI
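Hydroperoxide product was detected by ferrous iron/xylenol orange as the 573 to 405 nm absorbance ratio. Arachidonic acid at 40 uM (final) was turned over for 30 min at room temperature by 150 nM human 12hLO, pH 7.0 Hepes buffer, after 15 min compound preincubation.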
The depositor's hits bear a star; i = inactive; ? = inconclusive; nt = no result given; ! = not active in a repeat; [ ] = remark or other dose. Unless noted, the call rests on the fitted dose curve; in most records, active means well fitted curve in the direction sought with a large enough effect; inconclusive means small, poorly fitted or top-dose-only effect, or another doubt; inactive means no such curve, though single readings can be large; an effect the other way counts as inactive or inconclusive. Unless noted, on the % scale 0 is the no-effect control and ±100 the full control effect.

SMILES | HT1080NT lethal | IL-1B inflam inh | TDP1 cell CPT | TDP1 cell noCPT | HT1080 IDH1KD tx | ALOX12 inh
N#C/C(=C/c1ccccc1Cl)c1nc2ccccc2c(=O)[nH]1 | nt | nt | 0% | 4% | nt | 0%
Cc1ccc(CN2CCC(c3cc(-c4cccs4)n[nH]3)CC2)cc1 | ? | -86* | ? | ? | ? | ?
Cc1ccc(CCNC(=O)CCCn2c(=O)c3cccn3c3ccc(F)cc32)cc1 | nt | nt | ? | 16µM* | nt | -27%
Fc1cccc(CSC2=NCCS2)c1 | nt | nt | nt | nt | nt | 6%
O=C(Nc1cccc(-c2nnnn2C2CC2)c1)NC1CCCCCC1 | nt | nt | nt | nt | nt | -50%
Cc1c(C(=O)N2CCCCC2)sc(NC(=O)C23CC4CC(CC(C4)C2)C3)c1C#N | 12% | -8 | ? | 18µM* | 8% | 7%
CCOC(=O)Nc1ccc(C(=O)OC)cc1 | nt | nt | nt | nt | nt | -9%
O=C(NC(C(=O)N1CCCCC1)C1CCN(C(=O)c2ccccc2F)CC1)c1ccccc1 (stereo not drawn) | nt | nt | nt | nt | nt | 12%
COc1ccc(OC)c(Nc2nc(NCCCN(C)C)nc(N)c2[N+](=O)[O-])c1 | -14% | -99* | 4.6µM* | 4.6µM* | 16µM* | 13%
Cc1cc(F)ccc1S(=O)(=O)N1CCCCC1CCNC(=O)C(=O)NCc1ccccn1 (stereo not drawn) | -13% | 0 | ? | 16µM* | -10% | 0%
CCOC(=O)Nc1cccc(C#N)c1 | nt | nt | nt | nt | nt | 3%
CN1CCN(C2Cc3ccc(F)cc3Sc3cc(F)c(Cl)cc32)CC1 (stereo not drawn) | 26µM* | -97* | 18µM* | 10µM* | ? | ?
O=C(c1ccco1)N1CCN(Cc2csc(-c3ccccc3Cl)n2)CC1 | -10% | -1 | ? | 21µM* | -21% | ?
O=C(Nc1csnn1)c1csnn1 | 2% | 0 | -1% | 2% | 7% | 10µM*
Cn1c(=O)c2c(ncn2CC(O)COCc2ccccc2F)n(C)c1=O (stereo not drawn) | nt | nt | nt | nt | nt | 23%
c1ccc(COc2cccc(-c3cc4nc(NCc5ccc6c(c5)OCO6)ccn4n3)c2)cc1 | -16% | -28 | ? | ? | -24% | -6%
CCOC(=O)c1cc(-c2ccccc2)n(CCCC(=O)Nc2ccc(C(C)C)cc2)c1C | nt | nt | ? | 21µM* | nt | -13%
Fc1ccc(NCc2nc3ccccc3n2CCOc2ccccc2Cl)cc1 | nt | nt | ? | ? | nt | 5%
COc1ccc(-c2c(-c3ccccc3)c(C(=O)C(=O)NCCCN(C)C)n3ccc4cc(OC)c(OC)cc4c23)cc1OC | ? | -28 | 3.3µM* | 18µM* | ? | ?
COc1ccc(C(=O)/C=C/c2cccs2)c(OC(=O)c2ccccc2)c1 | nt | nt | nt | nt | nt | 2%
Cc1cc(C)c(S(=O)(=O)N2CCCC(C(=O)NCc3cccnc3)C2)c(C)c1 (stereo not drawn) | -5% | 4 | 16µM* | 21µM* | -13% | i
COc1ccccc1OCCCOc1c(C)cc(C)cc1Br | 6% | 23 | -13% | -20% | 11% | -8%
Cc1cn2nc(C(=O)Nc3ccc4c(c3)OCCO4)cc2c(N(C)Cc2ccccc2)n1 | nt | nt | nt | nt | nt | 44%
Cc1ccccc1NC(=O)Nc1ccccc1C(N)=O | 0% | -10 | 10µM* | ? | -1% | -2%
COc1ccc(CNC(=O)c2ccc(CS(=O)(=O)Cc3ccccc3F)o2)cc1 | 0% | 2 | ? | 16µM* | 6% | 10%
SMILES | HT1080NT lethal | IL-1B inflam inh | TDP1 cell CPT | TDP1 cell noCPT | HT1080 IDH1KD tx | ALOX12 inh
CCOC(=O)c1[nH]c(C)c(C(=O)N2CCc3ccccc32)c1C | ? | 108 | 0.82µM* | 0.92µM* | 1µM* | i
COC(=O)c1c(-c2ccccc2)c(-c2ccccc2)nn(C)c1=O | -3% | 11 | ? | ? | -5% | -10%
CCCCCn1nc(C(=O)Nc2cc(C)cc(C)c2)c2ccccc2c1=O | nt | nt | nt | nt | nt | -11%
CCN(CC(=O)NCc1ccc(Cl)cc1)C(=O)CSc1cc(C)ccc1C | -14% | -58* | ? | ? | -1% | ?
CN(C)CCCN(C(=O)c1ccc(S(=O)(=O)N(C)C2CCCCC2)cc1)c1nc2ccc(F)cc2s1 | ? | -98* | 16µM* | ? | ? | ?
CCCSc1ncc(Cl)c(C(=O)Nc2c(C(=O)Nc3ccc(OC)cc3)oc3ccccc23)n1 | nt | nt | ? | ? | nt | -19%
COc1ccc2oc(C(=O)OC(C)C(=O)N3CCC(C)CC3)c(C)c2c1 (stereo not drawn) | -3% | -3 | ? | 15µM* | -5% | 366%
Cc1c(-c2ccc(F)cc2)nc(N)c(C#N)c1-c1ccco1 | ? | 3 | -9% | 4% | 13µM* | -44%
COc1cccc2cc(-c3cc(=O)oc4ccc(C(C)C)cc34)oc12 | nt | nt | nt | nt | nt | -3%
OCC1(O)CCCN(Cc2cnc(NCc3ccccc3)nc2)C1 (stereo not drawn) | nt | nt | nt | nt | nt | -13%
Cc1cc(=O)oc2c(N)nccc12 | -25% | -105* | ? | ? | -16% | nt
O=C(Nc1ccc(Cl)c(Cl)c1)OCCNC(=O)c1cccc(Cl)c1 | ? | -14 | 6.5µM* | 12µM* | ? | ?
O=[N+]([O-])c1cc([N+](=O)[O-])c(Oc2ccc(F)cc2)cc1NN1CCCCC1 | -8% | 29 | -14% | -8% | 2% | -8%
Cc1cc(OC(C)C(=O)N(Cc2ccco2)C2CCS(=O)(=O)C2)cc(C)c1Cl (stereo not drawn) | 0% | -28 | ? | 21µM* | 12% | nt
NCCCn1c(C(=O)c2cc(Cl)c(N)c(Cl)c2)c2ccc(C(F)(F)F)cc2[n+]1[O-] | -6% | ? | ? | 18µM* | -16% | ?
CN(C)CCCNC(=O)c1nc(CC(=O)Nc2cccc3ncccc23)no1 | nt | nt | nt | nt | nt | 44%
COc1ccc(Cl)cc1-c1nc(SCC(=O)NC2CCCC2)n[nH]1 | -9% | ? | ? | ? | -13% | 0%
